Our source for the growth values is PubChem BioAssay (NCI).

Holding throughout (experiment): NCI-60 one-dose screen, 48 h (100 = growth as untreated, 0 = no growth, -100 = all killed)
What all share (conditions): 10 µM unless noted

For experiment [1], the system named is NCI-H23 lung.
Experiment [2] has as its system NCI-H226 lung.
Experiment [3] deals with NCI-H322M lung.
In experiment [4] the test system is HOP-62 NSCLC.
The test system of experiment [5] is NCI-H460 lung.
Experiment [6] deals with NCI-H522 lung.
For experiment [7], the system named is A549/ATCC NSCLC.
Experiment [8] has as its system 786-0 renal.
The subject of experiment [9] is COLO 205 colon.
Experiment [10] relates to DU-145 prostate.
The subject of experiment [11] is K-562 leukemia.
Experiment [12] deals with MALME-3M melanoma.
The subject of experiment [13] is MDA-MB-231 breast.
The subject of experiment [14] is RXF 393 renal.
The subject of experiment [15] is SF-268 CNS.
In experiment [16] the test system is SF-295 CNS.
The test system of experiment [17] is SF-539 CNS.
The test system of experiment [18] is UACC-257 melanoma.
Experiment [19] concerns M14 melanoma.

The panel holds about 83,000 compounds, 20% with a hit somewhere; the sample as a whole holds those more often.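 Interpretation: 100, growth as untreated; towards 0, rising growth inhibition; 0, no net growth; 0 to -100, cell death. Compounds scoring below 10 were considered active.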 Values without a mark were called inactive. Activity calls are given as the source filed them.

With `Cn1cnc([N+](=O)[O-])c1S(=O)(=O)Oc1cccc2ccccc12`, the growth is 85.5% in experiment [1]; 88.1% in experiment [2]; 104% in [3]; 84.6% in experiment [4]; 106% in experiment [5]; -84.3% (active) in experiment [6]. Moreover, the growth is 98.4% in [7]; 62.7% in [8]; -89.7% (active) in [9]; 43.1% in [10]; 3.91% (active) in experiment [11]; -39.9% (active) in experiment [12]. The growth in [13] is 76.3%; in experiment [14], 19.6%; in [15], 83.7%; in [16], 102%; in experiment [17], 52.8%; in experiment [18], 71%. Also, the growth in experiment [19] was -62.9% (active).
With `CN(C)CCCN1c2ccccc2CCc2ccccc21`, the growth in experiment [1] was 129%; in experiment [2] it was 104%; in experiment [3], 108%; in experiment [4], 82.2%; in experiment [5], 113%; in experiment [6] it was 88.2%. Besides, the growth is 95.8% in [7]; 95.7% in experiment [8]; 78% in experiment [9]; 113% in experiment [10]; 94.9% in experiment [11]; 151% in experiment [12]. The growth is 79% in experiment [13]; 78.6% in experiment [14]; 95.1% in [15]; 106% in [16]; 117% in experiment [17]; 103% in experiment [18]. Besides, the growth in [19] was 128%.
On to `CS(=O)(=O)c1ccc(Cl)c([N+](=O)[O-])c1`, for which the growth is 103% in experiment [1]; 107% in experiment [2]; 149% in experiment [3]; 105% in [4]; 86.9% in [5]; 95.8% in experiment [6]. Further, the growth in [7] is 119%; in experiment [8] it was 98.3%; in experiment [9], 111%; in [10], 33.9%; in experiment [11], 1.69% (active); in experiment [12] it was 132%. Moreover, the growth is 109% in [13]; 113% in experiment [14]; 81.5% in [15]; 102% in experiment [16]; 102% in experiment [17]; 116% in experiment [18]. Further, the growth in experiment [19] is 108%.
As for `Nc1nc(NC2CC2)cc(-c2cccc(Cl)c2Cl)n1`, the growth in [1] is 71.7%; in experiment [2], 92.3%; in experiment [3], 101%; in experiment [4], 47.1%; in [5], 27.6%; in experiment [6], 3.95% (active). Moreover, the growth in [7] was 32.6%; in [8], 69.2%; in experiment [9] it was 44.1%; in experiment [10] it was 78.3%; in experiment [11], 18.9%; in [12], 64.4%. Besides, the growth in experiment [13] was 66.8%; in experiment [14], 73.3%; in experiment [15] it was 67.6%; in experiment [16], 55.7%; in experiment [17], 55.7%; in experiment [18], 49.8%. Besides, in [19], the growth was 18.3%.
In the case of `COc1cnc2c(c1)C(=O)c1c-2n(CCCNC(C)C)c(=O)c2cc(Cl)ccc12`, the growth in [1] was -64.5% (active); in experiment [2] it was 25.5%; in experiment [3], -35.7% (active); in experiment [4] it was -88.4% (active); in [5], -82.9% (active); in experiment [6], -79.8% (active). Further, the growth in [7] was -84% (active); in experiment [8] it was -96.3% (active); in [9], -89.8% (active); in experiment [10], -78.4% (active); in experiment [11], -80% (active); in experiment [12] it was -73.4% (active). For the same molecule, the growth was -79.7% (active) in [13]; -77.1% (active) in [14]; -64.2% (active) in experiment [15]; -77.3% (active) in experiment [16]; -97.3% (active) in experiment [17]; 48.2% in [18]. The growth in experiment [19] was -83.4% (active).
`N/C(=C\C(=O)n1nc(-c2ccccc2)cc1N)c1ccccc1`: the growth in experiment [1] was 58.3%; in experiment [2], 73.4%; in [3] it was 65.4%; in experiment [4], 64%; in experiment [5], 36%; in [6] it was -22.3% (active). Moreover, the growth in experiment [7] is 55.1%; in experiment [8], 65%; in experiment [9], 41.6%; in [10], 58.2%; in experiment [11], 25.6%; in experiment [12], 42.6%. In addition, the growth is 51.5% in [13]; 77.2% in experiment [14]; 63.8% in [15]; 44.5% in [16]; 59.4% in experiment [17]; 58.3% in experiment [18]. Also, the growth in experiment [19] was 31.6%.
`Cc1cc(O)c2cc3c(O)c(O)ccc3cc2c1`: the growth in experiment [1] is 101%; in experiment [2], 115%; in experiment [3] it was 119%; in experiment [4] it was 120%; in experiment [5], 125%; in [6] it was 88.6%. For the same molecule, the growth in [7] is 117%; in experiment [8], 91.5%; in experiment [9], 123%; in [10], 105%; in [11] it was 90.8%; in [12], 109%. The growth was 95.2% in experiment [13]; 107% in experiment [14]; 135% in experiment [15]; 109% in [16]; 100% in experiment [17]; 132% in experiment [18]. For the same molecule, the growth in [19] was 128%.
Turning to `CCCCCCCCCCCCC1CCC(=O)O1` (configuration not stated), the growth is 101% in experiment [1]; 100% in [2]; 74.6% in experiment [3]; 91.8% in [4]; 107% in experiment [5]; 86.9% in experiment [6]. For the same molecule, the growth was 87.4% in experiment [7]; 85.9% in experiment [8]; 97.9% in experiment [9]; 104% in experiment [10]; 97.1% in experiment [11]; 98.2% in experiment [12]. Further, the growth was 103% in [13]; 123% in experiment [14]; 97.1% in experiment [15]; 105% in experiment [16]; 89.8% in experiment [17]; 107% in experiment [18]. Further, in experiment [19], the growth is 91.6%.
